Assay outcomes deposited in PubChem by National Center for Advancing Translational Sciences (NCATS).
TRHR agonist-1: activates the human TRH receptor; P34981; TRHR cells, calcium flux fluo-8, FDSS agonist mode; activation, % at 2 µM; hit rate 0.18% among 360,000; AID 493084; in the data active = activation above about 30%
Target sequence (P34981 whole entry, looked up): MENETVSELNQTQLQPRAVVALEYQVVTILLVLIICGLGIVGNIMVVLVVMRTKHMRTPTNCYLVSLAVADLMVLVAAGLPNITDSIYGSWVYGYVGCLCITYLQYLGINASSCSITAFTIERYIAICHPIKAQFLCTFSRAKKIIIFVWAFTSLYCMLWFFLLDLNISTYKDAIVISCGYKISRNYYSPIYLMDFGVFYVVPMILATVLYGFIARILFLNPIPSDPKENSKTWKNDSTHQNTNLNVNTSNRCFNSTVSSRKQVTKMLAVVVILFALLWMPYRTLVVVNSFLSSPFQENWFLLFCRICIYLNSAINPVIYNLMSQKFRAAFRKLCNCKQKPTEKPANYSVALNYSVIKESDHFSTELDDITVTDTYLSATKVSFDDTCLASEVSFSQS
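Agonist-mode FDSS calcium read (Ex 480/Em 530, 1 s cycles) in 1536-well TRHR cells with fluo-8 dye, after 10-cycle baseline and 23 nL compound addition; TRH at EC20 (10 nM final) added afterwards for the enhancer phase.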
Glioma ERSR ind: ER stress response induction in glioma; U87-MG GRP78 promoter luciferase reporter, 16 h; Potency, µM, most hits filed as activators; hit rate 0.02% among 420,000; also: series mostly up to about 76 µM; nearly all actives have a fitted effect of over 35% in size
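ERSR induction read as luciferase luminescence (Bright-Glo, 10 min at room temperature) in stably transfected human U87-MG glioma cells exposed to compounds for 16 h, using GRP78 as sensor.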
TRHR enhancer-1: TRH receptor (human) allosteric enhancement; P34981; TRHR cells, fluo-8 calcium fluorescence, EC20 TRH enhancement; enhancement, % at 2 µM; hit rate 0.66% among 360,000; AID 493056; in the data active = enhancement above about 30%
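Enhancer read-out: after compound pinning and an initial kinetic agonist-mode read, an EC20 of TRH (10 nM final) was injected and fluo-8 calcium signal (Ex 480/Em 530) followed at 1 s/cycle for 100 cycles in TRHR-expressing cells.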
D1 antagonist: antagonists of human D1 dopamine receptor; hit rate 3.2% among 360,000; HEK293 TREx D1 cells, calcium flux, dopamine EC80; active compounds read low; activity change, negative = inhibition, % at 10 µM; AID 504652; P21728; in the data active = activity change below about -30%
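HEK293 T-REx cells expressing inducible, force-coupled D1 receptor; no-wash Ca dye, 30–90 min RT. Cmpd → 180 s read at 1 Hz → EC80 DA → 180 s read.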
D1 PAM: human D1 dopamine receptor positive modulation | HEK293 TREx D1 cells, calcium flux, dopamine EC20 potentiation | potentiation, % at 10 µM | hit rate 0.036% among 360,000 | AID 504651; in the data active = potentiation above about 30%
D1 ag: human D1 receptor agonism. HEK293 T-REx D1 cells, calcium flux, agonist mode. activation, % at 2 µM. AID 504660. hit rate 1% among 360,000; in the data active = activation above about 30%
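Inducible HEK293 T-REx D1 cells, force-coupled to calcium signalling, were plated at 4000 cells/well with tetracycline and held overnight at 30 C. After no-wash calcium dye loading, compound-evoked calcium rise over 180 s flagged agonists.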
TRHR enhancer-2: confirmation of human TRH receptor allosteric enhancers | shares compounds with TRHR enhancer-1 | TRH receptor cell assay, enhancer confirmation qHTS | activity change, negative = inhibition, % at 46.1 µM | 970 tested, under 10 active | AID 493076;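 also: compound effect scored on response to added TRH at EC20 of 10 nM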
TRHR agonist-2: human TRH receptor agonism confirmation. Potency, µM (titrated, usually from 46.1 µM), usual class: activators. hit rate 8% among 970. shares compounds with TRHR enhancer-1. TRHR-expressing cells, agonist activation read-out; also: nearly all actives have a fitted effect of over 75% in size
A number is an active result; – = inactive; ? = inconclusive; · = no result given. Only some compounds are listed: those with a hit (about 4% of all), similar ones and a draw of the others. Unless noted, calls follow the shape of the dose curve; as a rule, active = well fitted curve in the direction sought with a large enough effect; inconclusive = small, poorly fitted or top-dose-only effect, or another doubt; inactive = no such curve, though single readings can be large; an effect the other way counts as inactive or inconclusive.

SMILES	TRHR agonist-1	Glioma ERSR ind	TRHR enhancer-1	D1 antagonist	D1 PAM	D1 ag	TRHR enhancer-2	TRHR agonist-2
Cc1cc(C)c(OCC(=O)Nc2ccccc2N2CCCCC2)c(C)c1	–	–	–	–	–	–	·	·
CC(=O)NC(NC(=S)Nc1ccc(S(N)(=O)=O)cc1)C(Cl)(Cl)Cl (configuration not stated)	–	–	–	–	–	–	·	·
O=C(Nc1c(F)cc(F)cc1Br)c1ccco1	–	–	–	–	–	–	·	·
COc1ccc(N2C(=O)C(CN3CCN(C)CC3)C2c2ccccc2)cc1 (configuration not stated)	–	–	67	–	–	–	–	–
COc1cccc(-c2cc(C(F)(F)F)nc(NCc3ccc(F)cc3)n2)c1	–	–	–	–	–	–	·	·
Nc1ncc(Br)cc1S(=O)(=O)NCCC(=O)NC1CCCCC1	–	–	–	–	–	–	·	·
CCOC(=O)c1nn(-c2ccc(C)cc2)c(=O)cc1OCC(=O)Nc1cccc(C)c1	–	–	–	–	–	–	·	·
O=C(COC(=O)c1cnccn1)Nc1c(Cl)cc(Cl)cc1Cl	–	–	47	–	–	–	–	–
Cc1ccc(C2=NN(C(=O)c3ccco3)C(O)(C(F)(F)F)C2)cc1 (configuration not stated)	–	–	–	–	–	–	·	·
CN=C(Nc1cc(C)nn1-c1ccccc1)c1ccc(F)cc1	–	–	–	–	–	–	·	·
CCCC(=O)Nc1cccc2c1CCCC2	–	–	48.8	–	–	–	–	–
FC(F)(F)c1nnc(Nc2ccc(Cl)cc2)s1	–	–	–	-30	–	–	·	·
CCCCCN1C=CC=C/C1=C\C=C(C#N)C#N	30.6	–	–	–	–	71.2	–	20.6µM
OCCC1CN(Cc2cc3c(cc2Cl)OCO3)CCN1C1CCCC1 (configuration not stated)	–	–	54	–	–	–	–	–
Cc1ccc2nc(-c3ccc(NC(=O)COC(=O)c4cncc(Br)c4)cc3)sc2c1	–	–	44	–	–	–	–	–
COc1ccnc(Oc2cc(Cl)cc(Cl)c2)c1C#N	–	–	–	–	–	–	·	·
COc1ccc(C(=O)NNC(=O)c2cccc(F)c2)cc1	–	–	45	–	–	–	–	–
COc1ccc(C2CC(c3cccs3)=NN2c2ccc(C=O)cc2)cc1 (configuration not stated)	40	–	–	-62	–	244	·	·
O=C(CCc1nc2ccccc2c(=O)[nH]1)Nc1cc(Cl)ccc1N1CCCC1	–	–	47	–	–	–	–	–
N#Cc1ccc(Cl)cc1NC(=O)CN1C(=O)C(=O)N(CCC2=CCCCC2)C1=O	·	–	·	·	·	·	·	·
CC(C)C(NC(=O)c1ccc(F)cc1)C(=O)N1CCOCC1 (configuration not stated)	–	–	–	–	–	–	·	·
CCC(=O)Nc1cc(C(=O)NCc2ccc(C)cc2)ccc1S(=O)(=O)c1ccc(C)cc1	–	–	–	–	–	–	·	·
Nc1ccc(/C=C/C(=O)c2cccs2)cc1	52	–	–	–	–	82	?	21µM
O=C(c1cn(CC(=O)N2CCCCC2)c2ccccc12)C1CC1	–	–	50.6	–	–	–	–	–
Cc1nn(C(=O)c2cccc([N+](=O)[O-])c2)c(C)c1Br	–	–	–	–	–	–	·	·
SMILES	TRHR agonist-1	Glioma ERSR ind	TRHR enhancer-1	D1 antagonist	D1 PAM	D1 ag	TRHR enhancer-2	TRHR agonist-2
CCC1Nc2ncnc(N3CCCCC3)c2N(Cc2ccc(C)cc2)C1=O (configuration not stated)	·	–	·	·	·	·	·	·
O=C(c1ccc2c(c1)OCO2)C1CCCN(C(=O)c2cnn(Cc3ccccc3)c2)C1 (configuration not stated)	–	–	41.2	–	–	–	–	–
CCOC(=O)C1=NOC2C(=O)N(c3ccc(Cl)cc3Cl)C(=O)C12 (configuration not stated)	–	–	–	–	–	–	·	·
COc1ccc(-c2noc(CCC(=O)N3CCN(c4ccc(Br)cc4)CC3)n2)cc1	·	–	·	·	·	·	·	·
CCCOc1ccc(C(=O)c2nc3c(n2O)CCCC3)cc1	–	–	–	-32	–	–	·	·
CCc1ccc(NC(=O)C[n+]2cc(-c3ccc(C)cc3)n3c2CCC3)cc1	–	–	42	–	–	–	–	–
CC(C)c1ccc(N(CC(=O)NCCCN2CCOCC2)S(=O)(=O)c2ccccc2)cc1	–	–	48.0	–	–	–	–	–
CC(C)(C)c1ccccc1OCCOCCNCc1ccccc1	–	–	–	–	–	36	·	·
CS(=O)(=O)N(CC(=O)Nc1ccccc1C(=O)N1CCOCC1)c1ccc(F)c(Cl)c1	–	–	–	–	–	–	·	·
CCOC(=O)c1ccc(NC(=S)Nc2cccc(C)n2)cc1	–	–	–	–	–	–	·	·
Cc1cccc(NC(=O)CN2C(=O)COc3ccc(S(=O)(=O)N4CCC(C)CC4)cc32)c1C	–	–	–	–	–	–	·	·
CCSC1=C(C#N)C(c2cccc(O)c2)CC(=O)N1 (configuration not stated)	–	–	–	–	–	–	·	·
CC(C(=O)c1ccccc1)[n+]1cccc(C(N)=O)c1 (configuration not stated)	–	–	41	–	–	–	–	–
Brc1ccc(COc2ncnc3ccccc23)cc1	–	–	–	–	–	–	·	·
c1ccc(-n2cccc2CNC2CCCCC2)cc1	–	–	48	–	–	–	–	–
Cc1cc(O)c(/C=N/Nc2cccc(Cl)c2)c(=O)o1	–	–	–	–	–	–	·	·
CC(C)CC1=NN2C(=N)/C(=C\c3coc4ccccc4c3=O)C(=O)N=C2S1	–	–	–	–	–	61	–	2.6µM
COc1cc(/C=C/C(=O)c2ccc(O)cc2O)ccc1O	·	–	·	·	·	·	·	·
CCOC(=O)c1c(-c2ccccc2)csc1NC(=O)/C(C#N)=C/c1ccc(OC)c(OC)c1	–	–	–	–	–	–	·	·
COC(=O)c1ccccc1NC(=O)Cn1nc(C(F)(F)F)c2c1CCCC2	–	–	56.7	–	–	–	–	–
CCN(CC)C(=O)CN1C(=O)COc2ccc(S(=O)(=O)N3CCOCC3)cc21	–	–	–	–	–	–	·	·
COc1cccc(NC(=O)CCN2CCN(c3ccccc3F)CC2)c1	–	–	–	–	–	–	·	·
Cc1c(/C=N/O)c2ccccn2c1C=O	–	–	60	–	–	–	–	–
CCOP(=O)(Cc1ccc(C(C)(C)CC(C)=O)o1)OCC	–	–	–	–	–	–	·	·
COc1ccccc1N1C(=O)c2cccc3c(N(C)CCO)ccc(c23)C1=O	61	–	–	–	–	56	–	21µM
